# In the library only some 2.4% were active in any assay of this set; here they are far more common.
# D2 PAM-1: human D2 receptor positive allosteric modulation | 0.23% of 360,000 active | P14416 | potentiation, % (concentration not given with the values) | DiscoveRx D2 beta-arrestin cells, luminescence, 90 min; 100% = 57 uM dopamine signal | AID 624464; in the data active = potentiation above about 50%; inconclusive = mostly about 30% to 49%
# Target sequence (P14416 whole entry, looked up): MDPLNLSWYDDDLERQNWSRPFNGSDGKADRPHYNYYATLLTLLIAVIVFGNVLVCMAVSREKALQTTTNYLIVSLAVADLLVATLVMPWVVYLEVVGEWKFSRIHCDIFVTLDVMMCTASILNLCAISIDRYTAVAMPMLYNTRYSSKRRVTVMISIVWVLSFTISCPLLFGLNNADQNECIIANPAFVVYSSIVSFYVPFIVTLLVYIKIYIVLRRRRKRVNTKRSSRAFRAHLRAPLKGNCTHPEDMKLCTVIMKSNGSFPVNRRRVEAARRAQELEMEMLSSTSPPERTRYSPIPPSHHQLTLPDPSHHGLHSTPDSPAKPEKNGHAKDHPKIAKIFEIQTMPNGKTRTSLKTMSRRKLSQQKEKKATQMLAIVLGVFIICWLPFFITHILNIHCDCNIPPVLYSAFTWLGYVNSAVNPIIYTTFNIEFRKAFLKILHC
#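 PathHunter D2 cells, attached overnight at 37 deg C, received compound in DMSO plus dopamine at EC20 (50 nM final) for 90 min at 37 deg C. Beta-arrestin recruitment was read as luminescence after 1 h with detection reagent at ambient temperature.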
# D2 ag-1: human D2 receptor agonism in beta-arrestin assay; activation, % (concentration not given with the values); DiscoveRx PathHunter D2 beta-arrestin, luminescence, 90 min; 100% = 57 uM dopamine signal; 0.084% of 360,000 active; in the data active = activation above about 40%; inconclusive = between about 15% and that limit
#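 DiscoveRx PathHunter D2 beta-arrestin cells (2,100/well) attached overnight, then compound-stimulated 90 min at 37 C in HBSS/10 mM HEPES/0.1% Tween-20 buffer; beta-galactosidase complementation read by luminescence after 1 h at ambient temperature. Dopamine 57 uM final (EC100) as control.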
# D2 ag-2: agonists of human D2 dopamine receptor; P14416; HEK293 T-REx D2 cells, calcium flux agonist mode; activation, % at 2 µM; 0.53% of 340,000 active; AID 485358;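 active = activation over 3 SD above normal in the single-dose calcium agonist read, cut at about 30% in these data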; also: 0% is about no effect
#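 HEK293 Trex D2 cells, tetracycline-induced, o/n 30 C 5% CO2; no-wash Ca dye, RT 30–90 min; 10-cycle baseline, 23 nl cpd added, kinetic Ca read 180 s; agonist hits = positive Ca response.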
# D2 PAM-2: D2 dopamine receptor (human) potentiation | HEK293 T-REx D2, calcium flux, EC20 dopamine potentiation | potentiation, % at 10 µM | AID 485347 | P14416 | 0.34% of 340,000 active;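 active = potentiation over 3 SD above the plate norm, cut at about 30% in these data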; also: 0% is about no effect
#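 Tetracycline-induced Hek293 Trex D2 cells, force-coupled to calcium, loaded with no-wash calcium dye. Compound added with 180 s kinetic read for agonism, then EC20 dopamine and a further 180 s read for potentiation.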
# D2 antagonist: antagonizes the human D2 dopamine receptor | P14416 | HEK293 TREx D2 cells, calcium flux, dopamine EC80 | inhibition, % at 10 µM | 2% of 340,000 active; in the data active = inhibition above about 30%; inactive = below that, where a call was filed; also: 0% is about no effect
#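 In this primary screen, negative modulation is detected by tracking calcium flux after an EC80 dopamine challenge in inducible HEK293 T-REx D2 cells preexposed to test compound for 180 s.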
# * = called active by the depositor; ? = inconclusive; / = not tested or not shown.
SMILES,D2 PAM-1,D2 ag-1,D2 ag-2,D2 PAM-2,D2 antagonist
CCN(c1ccccc1)S(=O)(=O)c1ccc2[nH]c(=O)c(=O)[nH]c2c1,-4,-6,-3,/,33*
CCCCC(=O)N(Cc1nc2sc(C)c(C)c2c(=O)[nH]1)C1CCCC1,-8,-4,1,9,1
COc1ccc(CCNc2c(C)c(C)nc3ncnn23)cc1,-1,0,1,43*,-19
CCOc1ccc(NC(=O)CCC(=O)NNC(=O)COc2ccccc2C)cc1,0,-5,-1,-4,36*
COC(=O)c1ccccc1S(=O)(=O)N1CCC(NC(=O)c2ccccc2)CC1,-5,-3,0,3,-13
O=C(NCC1(c2ccccc2)CCCC1)C(=O)Nc1cccc(C(F)(F)F)c1,/,/,1,-3,/
CN(C)S(=O)(=O)c1cccc(NC(=O)COC(=O)c2ccc([N+](=O)[O-])o2)c1,78*,11,-1,0,-2
CC(N=C1NS(=O)(=O)c2ccccc21)C(=O)NCCCc1ccccc1 (stereo not given),-37,3,/,/,/
CCc1ccc(-c2nn(CC(=O)NC3CCCCC3)c3c2cnc2ccc(OC)cc23)cc1,/,/,0,-9,/
O=C(c1ccc2c(c1)OCO2)N1CCC2(CC1)Oc1ccc(Cl)cc1C(=O)C21CC(c2ccccc2)=NO1 (stereo not given),-11,-2,1,7,42*
O=C(NCCc1ccc(Cl)cc1)C1CCN(c2ncccn2)CC1,-26,-2,-2,10,61*
COc1ccc(-c2nnc(NC(=O)c3ccc(F)cc3)o2)cc1,1,-6,-1,-13,34*
CSc1ccc(CCNC(=O)CCn2c(=O)c3cccn3c3ccc(F)cc32)cc1,/,/,0,-8,/
Cc1oc2c(c1C(=O)N1CCC(C)CC1)C(=O)c1ccccc1C2=O,2,2,0,-12,0
Cc1nc2ccc(S(=O)(=O)NC(C(=O)NCc3ccco3)C(C)C)cc2s1 (stereo not given),-2,-7,1,15,31*
Cc1ccc(C(=O)Oc2oc(-c3ccccc3)nc2C=Nc2ccc(N(C)C)cc2)cc1,-18,-1,-2,39*,-8
O=C(NCC(c1cccnc1)N1CCOCC1)c1cccs1 (stereo not given),-1,0,1,-2,34*
O=C1CCSc2ccc(Cl)cc2N1Cc1cccc(Cl)c1,-14,-4,0,12,33*
N#Cc1c(-n2ncnc2-c2ccccc2C(F)(F)F)sc2c1CCCCC2,/,/,4,3,/
Cc1ccc(C)c(CN2C(=O)CSc3ccc(C(=O)NCCc4ccc(Cl)cc4)cc32)c1,/,/,1,17,/
Cc1ccc(NC(=O)CCNC(=O)c2ccco2)cc1Cl,-5,-4,0,-1,36*
Sc1nnc(-c2ccc(Cl)cc2)n1Cc1ccccc1,-16,2,0,-1,39*
Cc1ccc(NC(=O)CN2C(=O)C(c3ccccc3)=NC23CCCCC3)cc1C,/,/,0,1,/
O=C(COC(=O)c1ccc(O)cc1)Nc1ccc(OC(F)F)cc1,1,-1,2,1,32*
O=C(Nc1cc(F)ccc1F)c1ccc(CN2CC(=O)N3CCCCC3C2=O)cc1 (stereo not given),/,/,-1,-19,/
CCn1cc(C(=O)NCCCN(C)c2ccccc2)c(=O)c2cc(S(=O)(=O)N(C)C)ccc21,-1,-2,43*,54*,29
O=C(Nc1nc2ccc(S(=O)(=O)N3CCCC3)cc2s1)c1cccs1,-28,-2,0,6,-21
COCCn1ccc2c(OCC(=O)Nc3ccccc3F)cccc2c1=O,/,/,0,24,/
Cc1cc(C)c2c(=O)cc(C(=O)NCc3ccc(S(N)(=O)=O)cc3)oc2c1,/,/,-1,9,/
CSC1=NSC2=NC(=O)/C(=C\c3coc4ccccc4c3=O)C(=N)N12,7,3,110*,-8,30

# Screening data as filed in PubChem BioAssay.
